Laboratory results taken from the supplement of paper PMC10849652.
Targets with a hit are over-represented here; the source holds about 7,900 in all. About 0.6% of all pairs of compound and target were hits.

compound: CCCc1cc(C)[nH]c(=O)c1CNC(=O)c1cc(-c2ccnc(N3CCN(C)CC3)c2)cc2c1cnn2C(C)C; experiment: log2 fold change, soluble protein after heating vs DMSO (PISA); higher = thermal stabilisation; K562 cells, 10 uM, 30 min; active = over 0.2 and 3.5 SD of the protein, either way, in both replicates (recomputed)
Summary of the method: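 K562 cells at 2×10^6 cells/mL were given 10 μM compound for 30 min. Aliquots then went through 3 min of heating across 48°C-58°C, were pooled, and were extracted in PBS with 0.5% NP-40 at 4°C, and the supernatant after 21,000xg for 90 min was quantified by TMTpro 16plex LC-MS/MS with channel sums equalised. Thermal stability relative to control samples, from duplicates, is given as log2 fold change.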

Chain of UniProt Q9H773 (Q9H773 whole entry, looked up): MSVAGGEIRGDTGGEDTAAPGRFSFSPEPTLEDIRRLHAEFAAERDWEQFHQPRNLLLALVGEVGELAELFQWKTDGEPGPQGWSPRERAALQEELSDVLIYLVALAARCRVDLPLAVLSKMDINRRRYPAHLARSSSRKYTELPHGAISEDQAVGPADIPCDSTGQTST
Chain of UniProt Q6IAN0 (Q6IAN0 whole entry, looked up): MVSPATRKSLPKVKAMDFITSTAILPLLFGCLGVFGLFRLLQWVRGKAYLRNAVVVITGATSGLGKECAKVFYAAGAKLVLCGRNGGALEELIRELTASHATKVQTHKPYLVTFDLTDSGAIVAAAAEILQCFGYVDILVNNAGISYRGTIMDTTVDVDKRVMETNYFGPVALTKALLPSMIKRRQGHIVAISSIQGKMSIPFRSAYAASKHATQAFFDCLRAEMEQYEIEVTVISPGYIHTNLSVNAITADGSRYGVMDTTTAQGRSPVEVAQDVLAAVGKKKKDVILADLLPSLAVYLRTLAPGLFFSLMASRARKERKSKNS
Chain of UniProt P29692 (P29692 whole entry, looked up): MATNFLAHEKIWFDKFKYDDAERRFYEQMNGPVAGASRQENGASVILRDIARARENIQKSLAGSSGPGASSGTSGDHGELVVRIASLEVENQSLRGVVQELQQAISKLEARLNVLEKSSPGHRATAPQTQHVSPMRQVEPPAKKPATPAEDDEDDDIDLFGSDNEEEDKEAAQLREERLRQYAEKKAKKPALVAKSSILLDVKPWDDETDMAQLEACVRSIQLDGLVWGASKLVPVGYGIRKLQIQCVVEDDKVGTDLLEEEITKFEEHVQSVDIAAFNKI
Chain of UniProt P24534 (P24534 whole entry, looked up): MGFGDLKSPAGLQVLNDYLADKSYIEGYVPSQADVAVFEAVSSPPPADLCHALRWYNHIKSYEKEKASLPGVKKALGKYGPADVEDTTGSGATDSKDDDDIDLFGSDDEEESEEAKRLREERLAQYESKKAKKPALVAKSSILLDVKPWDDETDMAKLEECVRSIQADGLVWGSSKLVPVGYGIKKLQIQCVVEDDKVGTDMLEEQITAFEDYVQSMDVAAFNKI
Chain of UniProt Q96GE9 (Q96GE9 whole entry, looked up): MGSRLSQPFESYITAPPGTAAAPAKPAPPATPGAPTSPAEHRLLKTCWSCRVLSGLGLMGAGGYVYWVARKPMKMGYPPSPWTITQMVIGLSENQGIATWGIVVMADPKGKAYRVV
Chain of UniProt O60888 (O60888 whole entry, looked up): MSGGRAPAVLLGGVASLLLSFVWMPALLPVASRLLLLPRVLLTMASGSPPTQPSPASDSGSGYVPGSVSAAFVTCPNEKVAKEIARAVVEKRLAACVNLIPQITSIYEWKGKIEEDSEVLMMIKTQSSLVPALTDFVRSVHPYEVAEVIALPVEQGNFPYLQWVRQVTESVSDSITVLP
Chain of UniProt Q16850 (Q16850 whole entry, looked up): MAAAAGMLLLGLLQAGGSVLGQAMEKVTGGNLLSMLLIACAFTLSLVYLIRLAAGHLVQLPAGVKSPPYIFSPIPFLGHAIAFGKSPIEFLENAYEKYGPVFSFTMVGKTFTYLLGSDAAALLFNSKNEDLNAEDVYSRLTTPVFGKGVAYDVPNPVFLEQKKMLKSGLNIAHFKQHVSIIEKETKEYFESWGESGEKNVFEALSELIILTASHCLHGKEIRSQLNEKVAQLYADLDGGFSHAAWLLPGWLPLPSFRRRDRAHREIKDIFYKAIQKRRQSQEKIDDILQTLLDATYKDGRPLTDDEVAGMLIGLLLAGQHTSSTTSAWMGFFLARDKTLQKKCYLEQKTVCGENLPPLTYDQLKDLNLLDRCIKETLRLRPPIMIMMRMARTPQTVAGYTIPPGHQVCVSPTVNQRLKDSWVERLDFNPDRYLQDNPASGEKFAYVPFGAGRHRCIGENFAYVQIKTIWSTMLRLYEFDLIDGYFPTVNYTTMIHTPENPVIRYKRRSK
Chain of UniProt O60573 (O60573 whole entry, looked up): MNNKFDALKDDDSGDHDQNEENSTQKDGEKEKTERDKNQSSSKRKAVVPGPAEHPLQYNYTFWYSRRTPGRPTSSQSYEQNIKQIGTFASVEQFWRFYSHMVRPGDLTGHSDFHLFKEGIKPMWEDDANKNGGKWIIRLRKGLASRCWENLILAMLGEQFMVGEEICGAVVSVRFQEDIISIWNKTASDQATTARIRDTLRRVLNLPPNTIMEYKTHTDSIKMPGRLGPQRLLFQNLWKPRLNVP
Chain of UniProt Q15369 (Q15369 whole entry, looked up): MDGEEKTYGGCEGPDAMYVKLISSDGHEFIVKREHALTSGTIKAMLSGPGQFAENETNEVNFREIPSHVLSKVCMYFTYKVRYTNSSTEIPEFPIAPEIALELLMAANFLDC
Chain of UniProt Q9UK59 (Q9UK59 whole entry, looked up): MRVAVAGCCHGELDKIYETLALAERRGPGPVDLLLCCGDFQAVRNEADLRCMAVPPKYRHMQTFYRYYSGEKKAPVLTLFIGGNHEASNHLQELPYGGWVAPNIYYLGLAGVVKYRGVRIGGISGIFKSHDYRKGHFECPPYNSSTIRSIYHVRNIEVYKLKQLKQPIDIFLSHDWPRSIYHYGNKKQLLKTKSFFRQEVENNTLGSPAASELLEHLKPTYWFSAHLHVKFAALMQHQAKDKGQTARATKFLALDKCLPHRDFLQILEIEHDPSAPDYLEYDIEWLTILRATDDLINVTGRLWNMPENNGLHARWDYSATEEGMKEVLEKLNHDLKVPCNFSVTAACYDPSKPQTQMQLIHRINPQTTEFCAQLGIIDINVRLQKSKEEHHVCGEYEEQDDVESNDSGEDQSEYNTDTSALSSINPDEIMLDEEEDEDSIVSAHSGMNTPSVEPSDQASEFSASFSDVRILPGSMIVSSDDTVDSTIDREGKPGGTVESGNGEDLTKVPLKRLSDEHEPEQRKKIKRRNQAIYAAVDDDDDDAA
Chain of UniProt P18074 (P18074 whole entry, looked up): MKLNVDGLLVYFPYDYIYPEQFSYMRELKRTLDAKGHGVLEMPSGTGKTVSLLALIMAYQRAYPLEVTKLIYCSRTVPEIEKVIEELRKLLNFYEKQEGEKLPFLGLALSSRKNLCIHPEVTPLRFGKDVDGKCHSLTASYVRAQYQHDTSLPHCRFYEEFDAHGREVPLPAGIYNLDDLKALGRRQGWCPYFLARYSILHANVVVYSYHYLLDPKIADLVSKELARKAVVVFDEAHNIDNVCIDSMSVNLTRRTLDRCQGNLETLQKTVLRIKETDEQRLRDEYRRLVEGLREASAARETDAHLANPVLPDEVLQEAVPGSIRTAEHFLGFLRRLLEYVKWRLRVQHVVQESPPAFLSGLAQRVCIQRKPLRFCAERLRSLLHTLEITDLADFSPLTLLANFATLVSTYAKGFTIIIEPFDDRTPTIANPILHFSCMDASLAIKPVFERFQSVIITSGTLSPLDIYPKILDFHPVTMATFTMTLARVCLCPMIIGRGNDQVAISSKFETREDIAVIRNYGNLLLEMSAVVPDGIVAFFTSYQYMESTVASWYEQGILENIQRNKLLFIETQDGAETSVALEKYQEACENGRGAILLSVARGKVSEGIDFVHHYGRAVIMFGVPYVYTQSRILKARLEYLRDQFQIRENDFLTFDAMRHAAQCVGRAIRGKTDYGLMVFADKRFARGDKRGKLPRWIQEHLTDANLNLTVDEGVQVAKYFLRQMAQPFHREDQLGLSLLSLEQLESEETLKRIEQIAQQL
Chain of UniProt Q8IYI6 (Q8IYI6 whole entry, looked up): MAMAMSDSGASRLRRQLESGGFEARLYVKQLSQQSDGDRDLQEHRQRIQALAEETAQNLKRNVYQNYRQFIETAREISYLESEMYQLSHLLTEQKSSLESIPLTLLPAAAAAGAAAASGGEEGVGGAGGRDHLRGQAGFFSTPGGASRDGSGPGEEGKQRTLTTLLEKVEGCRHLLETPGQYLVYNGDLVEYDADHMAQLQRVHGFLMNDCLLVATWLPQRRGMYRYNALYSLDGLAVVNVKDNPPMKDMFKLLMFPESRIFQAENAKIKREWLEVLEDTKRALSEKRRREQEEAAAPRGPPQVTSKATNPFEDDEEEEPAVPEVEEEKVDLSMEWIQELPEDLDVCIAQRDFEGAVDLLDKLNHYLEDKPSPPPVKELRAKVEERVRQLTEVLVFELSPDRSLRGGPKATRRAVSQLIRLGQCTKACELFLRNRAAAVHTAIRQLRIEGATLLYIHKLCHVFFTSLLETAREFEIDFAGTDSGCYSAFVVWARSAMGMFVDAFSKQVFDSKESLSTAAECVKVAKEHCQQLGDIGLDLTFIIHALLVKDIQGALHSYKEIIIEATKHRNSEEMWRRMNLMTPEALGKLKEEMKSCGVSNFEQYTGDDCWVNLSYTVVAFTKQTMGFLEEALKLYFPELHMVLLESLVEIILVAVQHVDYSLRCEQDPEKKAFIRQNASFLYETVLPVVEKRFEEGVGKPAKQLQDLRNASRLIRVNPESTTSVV
Chain of UniProt Q9NRY5 (Q9NRY5 whole entry, looked up): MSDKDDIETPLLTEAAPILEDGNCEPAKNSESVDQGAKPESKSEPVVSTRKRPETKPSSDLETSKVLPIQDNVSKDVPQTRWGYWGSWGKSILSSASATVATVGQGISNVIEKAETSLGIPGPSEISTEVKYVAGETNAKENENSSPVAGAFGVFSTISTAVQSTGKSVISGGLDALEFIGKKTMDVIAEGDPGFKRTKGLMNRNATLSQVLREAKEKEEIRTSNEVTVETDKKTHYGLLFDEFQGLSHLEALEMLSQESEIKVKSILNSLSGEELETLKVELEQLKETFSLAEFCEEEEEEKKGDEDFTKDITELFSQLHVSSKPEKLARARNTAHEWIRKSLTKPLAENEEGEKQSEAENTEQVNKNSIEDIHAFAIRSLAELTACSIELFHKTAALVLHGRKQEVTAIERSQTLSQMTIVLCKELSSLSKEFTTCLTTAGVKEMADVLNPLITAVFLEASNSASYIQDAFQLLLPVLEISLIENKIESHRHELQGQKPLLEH
Chain of UniProt Q6P3W2 (Q6P3W2 whole entry, looked up): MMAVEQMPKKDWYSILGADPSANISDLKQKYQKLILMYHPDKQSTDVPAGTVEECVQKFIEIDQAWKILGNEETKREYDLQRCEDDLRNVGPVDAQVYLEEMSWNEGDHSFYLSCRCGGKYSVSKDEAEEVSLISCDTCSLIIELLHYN

log2 fold change, inactive:
ECPAS (UniProt Q5VYK3) 0.051
FAAP100 (UniProt Q0VG06) 0.167
DCTN1 isoform 4 (UniProt Q14203) 0.102
DMAC1 (UniProt Q96GE9) -0.04
DBNL isoform 3 (UniProt Q9UJU6) -0.006
DNAJC24 (UniProt Q6P3W2) 0.027
EIF4E2 (UniProt O60573) 0
DHPS (UniProt P49366) -0.015
DBR1 (UniProt Q9UK59) -0.033
ELOC (UniProt Q15369) 0
EXOC8 (UniProt Q8IYI6) -0.091
EEF1D isoform 2 (UniProt P29692) -0.004
DHRS7B (UniProt Q6IAN0) 0.04
ERCC2 (UniProt P18074) 0.021
EIF2S3 (UniProt P41091) 0.05
CYP51A1 (UniProt Q16850) 0.07
FAM114A2 (UniProt Q9NRY5) -0.058
CUTA isoform 2 (UniProt O60888) 0.16
EEF1B2 (UniProt P24534) -0.009
DCTPP1 (UniProt Q9H773) -0.009
DTWD1 (UniProt Q8N5C7) 0.036
EEF1A1 (UniProt P68104) 0.089

log2 fold change, active:
EED, A0A5F9ZI63 -0.204
